Source: PubChem BioAssay (National Center for Advancing Translational Sciences (NCATS))
Sampled rows, rich in hits. Any-hit rate of the full collection: about 1.3%.
pAkt inh: blocks phosphorylation of Akt; AID 651550; activity change, % for hits at 50 µM; 360,000 compounds, 0.32% hits; Neuro2A IGF-stimulated pAkt S473 HTRF, 20 min; stronger effect = lower value; in the data active = activity change below about -80%; inconclusive = mostly about -51% to -80%; also: % is scaled to controls: 0 for no effect and ±100 for the full control effect
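Single-point screen (50 µM final compound) in Neuro2A cells stimulated 20 min with 6 nM IGF at 37 deg C. After lysis, Ser473-phosphorylated Akt read by HTRF (ex 330 nm, em 615/665 nm) as the 665/615 ratio.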
RXFP1 antagonist: antagonists of human relaxin receptor RXFP1 | AID 1259400 | Q9HBX9 | 350,000 compounds, 0.59% hits | activity change, negative = inhibition, % at 57.5 µM | HEK293-RXFP1, relaxin-stimulated cAMP HTRF, 30 min; stronger effect = lower value;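 active = activity change of -60% or lower, but not beyond a set lower limit; inconclusive = change between -60% and -40%, or beyond the set limit; inactive = change above -40%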; also: % is scaled to controls: 0 for no effect and ±100 for the full control effect
gsp ag: activates gsp, the McCune-Albright syndrome mutation | Potency, µM (doses to about 76.9 µM), for the others: top-dose activation (cAMP increase), most hits filed as activators | 340,000 compounds, 0.13% hits | AID 624287 | gsp mutant cells, cAMP HTRF, 30 min; active = well fitted activation curve with a large enough effect; inconclusive = small, poorly fitted or top-dose-only effect, or another doubt; inactive = no such curve, though single readings can be large or run the other way; cell line not stated here;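 also: phosphodiesterase inhibitor Ro 20-1724 added with compounds to block cAMP breakdown; potency is read from the fitted curve at half-maximal effect; nearly all actives have a fitted effect of over 60% in size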
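Cells in DMEM/10% FBS with G418 were pretreated with compounds in DMSO plus […] (300 uM stock) for 30 min at 37C. cAMP was measured by HTRF (cAMP-d2 plus anti-cAMP antibody-K) after 30 min at room temperature.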
TSHR antagonist: blocks TSH signaling through the human TSH receptor | AID 504810 | P16473 | 330,000 compounds, 0.2% hits | TSHR-expressing cells, TSH-stimulated cAMP HTRF, 2 h; stronger effect = lower value | activity change, negative = inhibition, % at 11.5 µM;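 active = activity change below a set negative limit, meaning inhibition stronger than a set level, cut at about -70% in these data; inconclusive = activity change between two set negative limits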; also: % is scaled to controls: 0 for no effect and ±100 for the full control effect
Target sequence (P16473 whole entry, looked up): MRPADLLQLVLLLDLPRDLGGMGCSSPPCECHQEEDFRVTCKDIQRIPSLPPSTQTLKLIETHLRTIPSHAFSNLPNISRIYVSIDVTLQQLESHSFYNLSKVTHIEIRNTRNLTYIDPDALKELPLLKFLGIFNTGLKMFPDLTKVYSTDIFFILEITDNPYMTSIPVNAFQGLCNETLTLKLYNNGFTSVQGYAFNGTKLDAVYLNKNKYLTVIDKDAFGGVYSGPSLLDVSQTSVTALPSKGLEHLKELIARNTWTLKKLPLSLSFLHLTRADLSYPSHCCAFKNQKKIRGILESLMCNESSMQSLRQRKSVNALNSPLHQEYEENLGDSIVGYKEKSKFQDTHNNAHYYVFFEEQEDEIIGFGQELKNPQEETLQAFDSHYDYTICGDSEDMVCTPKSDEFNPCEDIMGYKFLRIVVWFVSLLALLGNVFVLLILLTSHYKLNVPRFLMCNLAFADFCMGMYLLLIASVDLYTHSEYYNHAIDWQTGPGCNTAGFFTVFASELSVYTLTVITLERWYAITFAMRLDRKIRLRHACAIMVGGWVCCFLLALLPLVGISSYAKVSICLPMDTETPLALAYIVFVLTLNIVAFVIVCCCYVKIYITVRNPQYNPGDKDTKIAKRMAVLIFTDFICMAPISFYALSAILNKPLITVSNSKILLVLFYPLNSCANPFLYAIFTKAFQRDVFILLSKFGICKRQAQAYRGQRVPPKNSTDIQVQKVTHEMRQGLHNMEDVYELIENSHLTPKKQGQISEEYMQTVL
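TSHR-expressing cells were treated with compounds, then stimulated with TSH at EC80 (4nM final) for 2 hours at 37 deg C. Cellular cAMP was measured by HTRF competition between lysate cAMP and cAMP-d2 for a cryptate-labelled anti-cAMP antibody.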
gsp antagonist: antagonizes gsp, the McCune-Albright syndrome mutation; gsp-mutant cells, cAMP HTRF, 30 min; Potency, µM (highest dose often 76.9 µM), without a hit: at the highest dose activity change, negative = inhibition, most hits filed as inhibitors; 340,000 compounds, 0.4% hits; calls by dose curve; cell line not stated here;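 also: intracellular cAMP measured with PDE inhibitor Ro 20-1724 present during compound exposure; potency is read from the fitted curve at half-maximal effect; % is scaled to controls: 0 for no effect and ±100 for the full control effect; nearly all actives have a fitted effect of over 65% in size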
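HTRF cAMP measurement after 30 min RT detection following 30 min, 37C compound treatment alongside […] (added as 300 uM solution) in G418-selected cells seeded at 2000/well and grown 16–24 h.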
RXFP1 agonist: activates the human relaxin receptor RXFP1. HEK293T-RXFP1 cAMP TR-FRET, 30 min; response scale: percent of porcine relaxin response, buffer zero. AID 2676. 370,000 compounds, 0.3% hits. Q9HBX9. Potency, µM (series often up to 57.5 µM), for the others: at the highest dose activation, most hits filed as activators; active = well fitted activation curve with a large enough effect; inconclusive = small, poorly fitted or top-dose-only effect; also: potency is read from the fitted curve at half-maximal effect; % is scaled to controls: 0 for no effect and ±100 for the full control effect; nearly all actives have a fitted effect of over 60% in size
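HEK293T cells stably expressing RXFP1 were pretreated with the PDE4 inhibitor Ro 20174, exposed to compounds for 30 min at 37C, lysed, and cAMP was read by TR-FRET. Data normalized to buffer (basal) and 29 nM porcine relaxin (100%).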
Starred values were filed as active, the others as inactive; i = inactive; u = inconclusive; x = no result shown; [ ] = remark or other dose.

SMILES	pAkt inh	RXFP1 antagonist	gsp ag	TSHR antagonist	gsp antagonist	RXFP1 agonist
Cc1ccc(-c2noc(C3CCCN(C(=O)c4c(F)cccc4F)C3)n2)cc1 (stereo unspecified)	i	-12.7	7.8%	-37.8	u	-0.7%
CCC(C(=O)n1cccc1C#N)c1ccccc1C (stereo unspecified)	i	x	-12.6%	-13.5	1.4%	2.7%
COC(=O)c1c(NC(=O)c2c(OC)cccc2OC)sc2c1CCCC2	x	-8.6	x	x	x	0.7%
Cc1ccc(C)c(N2CCN(C(=O)c3cccc(-n4c(C)nc5cccnc54)c3)CC2)c1	x	-69.7*	x	x	x	0.9%
CC(=O)c1ccc(/C=C/c2nc3ccccc3n2C)o1	i	48.6	u	5.6	-1.9%	25.1µM*
CCOC(=O)c1[nH]c2ccc(OC)cc2c1NS(=O)(=O)c1ccc(Cl)s1	i	-3.4	-2.7%[15.4 µM]	-0.3	-22.0%	-0.3%
O=C(NCCCN1CCCC1)[C@H](CSCc1ccccc1)N1Cc2ccccc2C1=O	i	-60.1*	5.2%[15.4 µM]	-3.5	11.4%	1.2%
Cc1ccccc1OCc1nnc(SCC(=O)Nc2ccc3c(c2)oc2ccccc23)n1C	-99.7%*	-3.6	-8.1%	7.3	2.7%	-2.8%
CS(=O)(=O)N(CC(=O)Nc1cccc([N+](=O)[O-])c1)c1cccc(F)c1	i	1.5	-1.0%	-5.2	-4.6%	-0.6%
CN(C)S(=O)(=O)c1ccc2c(c1)/C(=C/c1cc3c([nH]1)CCCC3)C(=O)N2	i	x	x	-25.5	10µM*	-0.8%
Nc1ccc([N+](=O)[O-])cc1C(=O)NNC(=O)c1ccco1	i	3.8	-2.1%	0.4	6.9%	-0.5%
Cc1ccc(-n2c(=O)c3c4c(sc3n(Cc3ccccc3F)c2=O)CCC4)cc1C	x	-5.7	x	x	x	-0.2%
CCOc1ccccc1N1CCN(C(=O)CCCN2C(=O)c3cccc4cccc(c34)C2=O)CC1	i	12.4	0.0%	-81.0*	-13.7%	0.8%
O=C(NCc1ccccc1)N1CCC(n2cnc3cc(F)ccc32)CC1	-112.3%*	-1.3	-13.0%	5.2	-10.9%	-0.1%
Cc1ccc(-c2ccc(CCC(=O)O)n2-c2cccc(C)c2C)cc1	x	-13.6	x	x	x	0.2%
N#Cc1nc(-c2ccccc2F)oc1N1CCCCC1	i	3.9	-1.2%	0.4	3.7%	6.0%
O=C(COC(=O)/C=C/C(=O)N1CCN(c2ccccc2)CC1)NC(c1ccccc1)c1ccccc1	i	-5.4	-68.8%	21.8	-7.9%	0.0%
CC(C)NC(=O)[C@H](CSCc1ccccc1)N1Cc2ccccc2C1=O	i	x	16.4%	3.5	1.4%	-1.2%
CCCN(CCC)C(=O)CSc1nc2c(sc(=S)n2-c2ccc(OCC)cc2)c(=O)[nH]1	i	-24.0	8.9%[15.4 µM]	-25.8	14.1µM*	1.4%
COc1cccc(/C=c2\s/c(=C\C(=O)C(C)(C)C)[nH]c2=O)c1	i	-90.6*	2.7%[15.4 µM]	-5.6	-10.8%	0.4%
CCOC(=O)c1c(C)oc2nc(C)nc(NCc3cccc(OC)c3)c12	x	-11.5	x	x	x	1.1%
COc1cc(/C=C2/SC(=O)NC2=O)ccc1Oc1ccc([N+](=O)[O-])cc1[N+](=O)[O-]	i	15.1	u	-21.4	25.1µM*	0.0%
CC(C)NC(=O)COC(=O)c1ccc(S(=O)(=O)N2CCCC2)cc1	i	-97.6*	7.5%	27.7	-2.8%	1.9%
Cc1ccc(S(=O)(=O)N2[C@@H](c3ccccc3)C(C(=O)O)=CC[C@H]2c2ccc(Cl)c(Cl)c2)cc1	i	x	20.7%	-11.3	-15.6%	0.5%
Cc1nnc2ccc(-c3cccc(NC(=O)c4ccc(Br)o4)c3)nn12	i	-75.2*	u	-21.7	-14.3%	10.0%
CC(C)Sc1nc(NCc2ccco2)c2c3c(sc2n1)COC(C)(C)C3	-118.2%*	-8.9	29.1%	-5.4	2.5%	3.0%
O=C(Nc1cccc(S(=O)(=O)N2CCCCC2)c1)c1ccc(Cl)nc1	i	-10.1	-16.8%	-22.0	50.1µM*	x
